Results filed as inconclusive are left out. Activity calls are given as the source filed them. Unless noted, the call rests on the fitted dose curve; in most records, active means well fitted curve in either direction with a large enough effect (not every such curve was filed as active); inconclusive means small, poorly fitted or top-dose-only effect, or another doubt; inactive means flat fitted curve, though single readings scatter.
Legend:
[1] = AP1 Signaling Pathway (AID 357); settings: ME-180 AP-1-bla reporter, EGF-induced, beta-lactamase ratio, 5 h; at 17.2 µM (top of the series) unless noted;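 further: ME-180 reporter cells stimulated with EGF at its EC50 level; on the % scale 0 is the no-effect control and ±100 the full control effect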
Procedure, shortened: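 Titration-series screen for positive or negative modulators of EC50 EGF-induced signaling in ME-180 cells carrying an AP-1-driven beta-lactamase reporter. After 5 hours at 37 degrees Celsius, CCF4 460nm/530nm emission ratio gave %Activity; AC50 values derived.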

[2] = NFAT Signaling Pathway (AID 444); settings: Jurkat NFAT-bla M1, carbachol, beta-lactamase ratio, 5 h; at 17.2 µM (top of the series) unless noted;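 further: carbachol stimulus at about its EC50 of 1 µM final; on the % scale 0 is the no-effect control and ±100 the full control effect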
Procedure, shortened: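 Jurkat cells carrying an NFAT-driven β-lactamase reporter and co-transfected muscarinic M1 receptor were treated with compound plus carbachol (1 uM final, an EC50 level) for 5 h at 37 °C. CCF4 loading followed for 1 h at RT; 460/530 nm ratio gave %activity.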

[3] = Stat Signaling Pathway (AID 446);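 further: ME-180 cervical cancer cells given 40 pM IL-6 alongside compound; SIE-controlled beta-lactamase reporter measured as 460/530 nm FRET emission ratio; on the % scale 0 is the no-effect control and ±100 the full control effect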
Procedure, shortened: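 Reporter line: ME-180 cervical carcinoma, SIE-beta-lactamase. Treatment: compound with 40 pM IL-6, 5 hrs, 37 C, in low-serum OPTI-MEM with 10 mM HEPES pH 7.3. Detection: 460/530 nm fluorescence.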

[4] = biological target: Glucocorticoid receptor (Homo sapiens) (UniProt P04150); experiment: GR-GFP Redistribution (AID 450;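 active means compounds whose dose series gives a full or clear partial fitted curve of increased nuclear translocation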; further: potency means the concentration at half of the fitted maximal effect); settings: U2OS GR-GFP nuclear translocation, laser cytometry, 2 h
Sequence of Glucocorticoid receptor (Homo sapiens) (P04150 whole entry, looked up): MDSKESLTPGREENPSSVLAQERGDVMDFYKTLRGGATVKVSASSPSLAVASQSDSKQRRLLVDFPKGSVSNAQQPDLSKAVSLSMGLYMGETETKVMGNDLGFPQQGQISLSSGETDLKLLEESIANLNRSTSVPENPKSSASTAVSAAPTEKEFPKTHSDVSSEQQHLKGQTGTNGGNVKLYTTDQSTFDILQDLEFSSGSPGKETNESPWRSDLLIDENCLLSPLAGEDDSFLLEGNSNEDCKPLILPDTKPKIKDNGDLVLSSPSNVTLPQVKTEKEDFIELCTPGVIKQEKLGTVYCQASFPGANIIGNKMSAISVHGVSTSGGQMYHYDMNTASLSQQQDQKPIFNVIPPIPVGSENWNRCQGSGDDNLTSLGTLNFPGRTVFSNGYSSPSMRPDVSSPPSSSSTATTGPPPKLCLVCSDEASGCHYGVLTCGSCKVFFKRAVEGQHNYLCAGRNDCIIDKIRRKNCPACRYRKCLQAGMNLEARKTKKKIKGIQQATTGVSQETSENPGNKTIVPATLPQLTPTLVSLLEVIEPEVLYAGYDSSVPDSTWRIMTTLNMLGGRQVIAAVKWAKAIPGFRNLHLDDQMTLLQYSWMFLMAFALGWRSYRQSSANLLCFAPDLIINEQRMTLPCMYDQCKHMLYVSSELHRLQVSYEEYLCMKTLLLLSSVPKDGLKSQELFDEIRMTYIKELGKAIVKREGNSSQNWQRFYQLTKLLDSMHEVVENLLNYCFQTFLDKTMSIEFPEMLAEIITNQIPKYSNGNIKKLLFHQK

CC(C)OC(=O)c1c(N)n(Cc2ccco2)c2nc3ccccc3nc12
inactive: activity change, negative = inhibition [1] -15.7% | activity change, negative = inhibition [2] 17.6% | outcome [3] | Potency [4] > 20.6 µM

COc1cc2[nH]c(=O)n(-c3cccc(Cl)c3)c(=O)c2cc1OC
inactive: activity change, negative = inhibition [1] 9.62% | activity change, negative = inhibition [2] 13.7% | outcome [3] | Potency [4] > 20.6 µM

CC(C)C(=O)N1CCN(CCN=Cc2c(O)n(C)c(=O)n(C)c2=O)CC1
inactive: activity change, negative = inhibition [1] 10.2% | activity change, negative = inhibition [2] -6.53% | outcome [3] | Potency [4] > 20.6 µM
